# From PubChem BioAssay AID686979 (National Center for Advancing Translational Sciences (NCATS), 2013)
# Among all 420,000 compounds or so, about 50,000 (12%) were called active. About 26% were inconclusive and are not listed. What follows is part of a selection rich in actives, with near analogues and random picks from the rest. A call without a number means that no potency is given here. A number with no mark means an inactive call. The call rests on the fitted dose curve; in most records, active means well fitted inhibition curve with a large enough effect; inconclusive means small, poorly fitted or top-dose-only effect; inactive means flat fitted curve, though single readings scatter.
# Test: qHTS for Inhibitors of human tyrosyl-DNA phosphodiesterase 1 (TDP1): qHTS in cells in presence of CPT; further: nearly all actives have a fitted effect of over 55% in size
# Conditions: chicken DT40 Tdp1-/-;hTDP1 cells + 20 nM CPT, ATP luminescence, 48 h; series mostly up to 46.2 µM
# Method in brief: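 Chicken DT40 Tdp1-/- cells complemented with human TDP1, 400 cells/well, exposed to compounds plus 20 nM camptothecin for at least 48 h at 37 C; viability read as ATP content by CellTiter-Glo luminescence.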
# Potency means the concentration at half of the fitted maximal effect.
row,SMILES,Potency
1,COc1ccc(-c2cc(C(=O)N(C)Cc3ccc(OC)c(OC)c3OC)c3ccccc3n2)cc1OC,16.4 µM (active)
2,Cc1ccc(C(=O)Cn2cccn2)cc1,inactive
3,Cc1cc(/C=C2\SC(=O)N(C)C2=O)c(C)n1-c1cccc(C(=O)O)c1,inactive
4,CCOC(=O)C1CCCN(C(=O)c2ccc(C)c(F)c2)CC1 (stereo not given),inactive
5,CC(C)C(=O)Nc1ccc2c3c(cccc13)CC2,inactive
6,CCC1=NN(C(=O)Cc2ccc([N+](=O)[O-])cc2)C(O)(c2ccc(Br)cc2)C1 (stereo not given),inactive
7,Cc1cc(Cl)ccc1OCc1nc(-c2ccncc2)no1,inactive
8,CC1CCN(S(=O)(=O)c2nnc(NC(=O)COc3ccccc3F)s2)CC1,inactive
9,O=C(CCCC(=O)N1CCN(c2cccc(Cl)c2)CC1)c1ccccc1,14.6 µM (active)
10,Cc1c(-c2ccccc2)nc(N)c(C#N)c1-c1cccs1,inactive
11,C=CCNC(=S)NNC(=O)c1ccc(Br)o1,inactive
12,O=C(Nn1cnnc1)c1ccc([N+](=O)[O-])cc1,inactive
13,N#CCCN(C(=O)COC(=O)c1ccc(S(=O)(=O)N2CCCCCC2)cc1)c1ccccc1,inactive
14,CCOc1ccc(NC(=O)CN(C)C(=O)CSc2ccccc2)cc1OCC,inactive
15,CCCc1nc2c([nH]1)C(c1cccnc1)C(C#N)=C(N)O2 (stereo not given),inactive
16,CC1CN(C(=S)Nc2ccc(S(N)(=O)=O)cc2)CC(C)O1 (stereo not given),inactive
17,CC1=C(C(N)=O)C(c2ccc(Br)cc2)n2ncnc2N1 (stereo not given),inactive
18,Cc1nc([N+](=O)[O-])nn1C12CC3CC(CC(Br)(C3)C1)C2,23.1 µM (active)
19,COc1ccc(S(=O)(=O)N2CCOC23CCN(S(=O)(=O)c2ccc([N+](=O)[O-])cc2)CC3)cc1,11.6 µM (active)
20,COC(C[C@H](O)CC(=O)[C@@H](C)OCc1ccccc1)OC,inactive
21,COc1cc(C(=O)N2CCN(C)CC2)cc(OC)c1OC,inactive
22,COP1(=O)C[C@@H](O)[C@@H](O)[C@@H](COCc2ccccc2)O1 (stereo not given in full),inactive
23,Cc1c(C(C)CCCO)oc(=O)c2c1Oc1c(C)c(C(C)C[C@@H](C)O)oc(=O)c1C2 (stereo not given in full),inactive
24,Cc1cccc(C(=O)Nc2ccc(-c3nc4ccccc4s3)c(C)c2)c1,inactive
25,Cc1ccccc1N(C(=O)Cc1cccs1)C(C(=O)NC1CCCCC1)c1cn(C)nc1C (stereo not given),inactive

row,SMILES,Potency
1,O=C(CCN1C(=O)c2ccncc2C1=O)Nc1cc(F)ccc1F,inactive
2,CCCCCC(O)(CCN1CCCCC1)c1ccccc1 (stereo not given),inactive
3,CC(=O)c1nnn(-c2ccc(Cl)cc2C#N)c1C,inactive
4,N/C(=N\OC(=O)N1c2ccccc2Sc2ccccc21)c1ccc(Br)cc1,20.6 µM (active)
5,O=C(CNS(=O)(=O)c1ccc2ccccc2c1)Nc1ccc(F)c(F)c1F,inactive
6,CC1(C)C2CC[C@]3(C)C(CC=C4[C@@H]5C[C@@](C)(CO)CC[C@]5(C(=O)O)CC[C@]43C)[C@@]2(C)CC[C@@H]1O (stereo not given in full),inactive
7,COc1ccc(-c2cc(NC=O)c3ncc(-c4cccc(C(=O)N(C)C)c4)n3c2)c(OC)c1,23.1 µM (active)
8,CCOc1ccc(/C(O)=C2/C(=O)C(=O)N(Cc3cccnc3)C2c2ccc(N(C)C)cc2)c(C)c1 (stereo not given),inactive
9,CC(=O)c1ccc(NC(c2ccc(F)cc2)c2nnc(-c3ccccc3)o2)cc1 (stereo not given),9.2 µM (active)
10,Cc1oc(-c2ccccc2F)nc1CN1CCC(C(=O)NCCc2ccc(Cl)cc2)CC1,13 µM (active)
11,CC(C)CN1CCC1(C)C(=O)Nc1ccc(OC(F)F)cc1 (stereo not given),inactive
12,COc1ccccc1NC(=S)NC(=O)C(C)C,inactive
13,CCc1ccc(S(=O)(=O)c2nnn3c2nc(N2CCN(CC)CC2)c2sccc23)cc1,inactive
14,COc1cccc(NC(=O)CN(C)C(=O)c2cc(Cl)nc3ccccc23)c1,inactive
15,Cc1cc(/C=C2\SC(=Nc3ccc(N4CCOCC4)cc3)N(C)C2=O)c(C)n1-c1cccnc1,inactive
16,O=C(O)c1ccccc1-c1ccccc1C(=O)NCc1cccnc1,inactive
17,C[C@]12C=CC(=O)C=C1CC[C@@H]1[C@@H]2C(=O)C[C@@]2(C)[C@H]1CC[C@]2(O)C(=O)CO,inactive
18,COc1ccccc1N1CCN(C(=O)c2cc(=O)c3cc(C)cc(C)c3o2)CC1,0.0052 µM (active)
19,Cc1cc(C)nc(N/N=C/c2ccc([N+](=O)[O-])o2)n1,23.1 µM (active)
20,NNc1cccc(C=Cc2ccccc2)cc1=O,2.06 µM (active)
21,CC(C)(C)C(=O)c1c(N)[nH]c(C(=O)c2ccccc2)c1-c1ccc(F)cc1,inactive
22,C/C(CC(=O)NC(C)c1ccccc1)=N\NC(N)=S (stereo not given),inactive
23,COc1cccc(C(O)c2nc3ccccc3n2C)c1 (stereo not given),inactive
24,CCc1ccc(NC(=O)NC(C)c2ccc3c(c2)OCO3)cc1 (stereo not given),inactive
25,CCN1CCN(C(c2ccc(C)cc2)c2c(O)cc(C)n(Cc3ccco3)c2=O)CC1 (stereo not given),inactive
